In PubChem BioAssay AID720536 (National Center for Advancing Translational Sciences (NCATS), 2013):
The campaign covered roughly 1,600 compounds. About 650 (41%) were called active. Another 39% or so got no clear call; they are omitted. So high a share suggests a set chosen from earlier hits. The full list was thinned out, with actives kept by preference. A number with no mark means an inactive call. Calls come from the whole dose curve; as a rule, active = well fitted inhibition curve with a large enough effect; inconclusive = small, poorly fitted or top-dose-only effect; inactive = no such curve, though single readings can be large or run the other way.

Assay: qHTS for Inhibitors of TGF-b: CCL64 Cells Orthogonal Assay for Cherry Picks; note: nearly all actives have a fitted effect of over 65% in size
Details: CCL64 CAGA-GFP reporter, TGF-b stimulated, GFP fluorescence, 18 h; series mostly up to 46.1 µM; activity, negative = inhibition: at the top concentration
Excerpt: TGF-b is a main component in the TGF-b signaling pathway which plays diverse roles in cellular and development pathways. TGF-b is the mediated by the transcription factors Smads. Although the Smad-dependent pathway is the primary canonical TGF-b signaling node, TGF-b1 can also activate alternative signaling pathways, including those involving MAPK (ERK, JNK and p38). This interaction may mediate or enhance Smad-dependent responses, or can exert Smad-independent effects. The complexity of this signaling cascade allows the TGF-b superfamily to perform unique, overlapping or redundant functions. We believe that targeting the TGF-beta pathway at the Smad-transcription factor level may eliminate the consequences of disrupting the entire pathway and offer specificity without affecting other signaling pathways. Smad3 is the primary transducer of TGF-b's signals and Smad3 regulates many functions attributed to TGF-b signaling. We hypothesize that Smad3 inhibitors will selectively eliminate Smad3-specific TGF-beta signals without undesired off-target effects. We aim to identify Smad3-small molecule antagonists using a quantitative high throughput screening (qHTS) approach. A high-throughput assay was developed to screen the NIH Molecular Libraries Small Molecule Repository (MLSMR). This is a cell based assay, where TGF-b is tagged with GFP. This orthogonal assay was run using CCL64 cells (as opposed to HepG2); activity was desired in this assay as this indicated the hits identified from the screen are not a cell-based artifact. MH087449NIH Chemical Genomics Center [NCGC] NIH Molecular Libraries Probe Centers Network [MLPCN] MLPCN Grant: MH087449 Assay Submitter (PI): Sushil Rane, National Institute of Diabetes and Kidney Diseases
Suspensions of trypsinized CCL64 CAGA-GFP cells were dispensed into white, tissue culture-treated, solid 1536-well plates at 5uL/well (1000 cells/well final concentration) in DMEM medium supplemented with 1% FBS. Plates were incubated at 37 degrees C for 2 hours, after which 23 nL of compounds or DMSO were delivered to each well using a pin tool. One uL of recombinant TGF-beta in DMEM (1% FBS) was then dispensed (500 pg/mL final concentration), and plates were incubated at 37 degrees C for 18 hours. The plates were measured on an Acumen eX3 Explorer plate reader for GFP fluorescence (ex488/em500-530). GFP values were calculated by determining the mean GFP fluorescence of individual cells, and compiling these values for each well to determine a total well GFP signal. The %Activity was determined from the corrected fluorescence values. A titration of the known TGF-B inhibitor SB431542 was included to monitor plate performance, while unstimulated […] (-TGF-B) control wells were used to normalize %Activity of identified inhibitors; unstimulated wells corresponded to 100%Activity (full inhibition), while stimulated cell controls (+DMSO) were used to normalize 0%Activity (no inhibition). Concentration-response curves were fitted to the signals arising from the resulting fluorescence. The concentration-effect curves were then classified based on curve quality (r2), response magnitude and degree of measured activity, and compounds were subsequently categorized based on their curve class.
Potency is the fitted concentration of half-maximal effect.

| Structure (SMILES) | Potency | activity, negative = inhibition |
| --- | --- | --- |
| O=c1c2ccccc2nc(/C=C/c2ccc(F)cc2)n1-c1ccccc1O | 18.4 µM (active) | – |
| COC(=O)C1=C(c2cc3ccccc3o2)C[C@@H]2CC[C@H]1N2C(=O)NC1CCCCC1 | 14.6 µM (active) | – |
| CCC(C)(O)C(=O)OC1C(=O)OC2CC3C(C)=CC(=O)C(O)C3(C)C3C4(O)OCC23C1C(C)C4O (stereo not given) | 0.231 µM (active) | – |
| CC[C@H]1CN2CCc3cc(OC)c(OC)cc3[C@@H]2C[C@@H]1C[C@H]1NCCc2cc(OC)c(OC)cc21 | 0.116 µM (active) | – |
| O=Cc1cn(Cc2ccc(F)cc2Cl)c2ccccc12 | – | 1.08% |
